The results in this text go back to PubChem BioAssay.

Structures are written as SMILES. The source made the active and inactive calls.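 The calls were made as follows, unless noted: active = visual image review flags a hit and inhibition of aggregation exceeds 20%; inconclusive = visual hit but inhibition at or below 20%; inactive = no hit on visual image review.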

Assay [1] is described as follows: inhibitors of TNFa-induced NFkB p65 translocation, primary screen, imaging, HUVEC, MLSMR starter and 10KST1 sets (AID 438;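 active = inhibition above 20% together with a positive visual image hit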;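 also: compound added about 3h40 before a 20 min TNFalpha stimulation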;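 as to inhibition: signal is the nuclear over cytoplasmic p65 intensity ratio per well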). Conditions: HUVEC TNFa-induced p65 nuclear translocation; cell count: measured here: nuclei count (cytotoxicity indicator), at 2.08 µM; inhibition: at 2 µM, stronger effect = higher value, 0% TNFa-plus-vehicle, 100% no-TNFa wells.
A short description of assay [2]: reduction of polyQ htt aggregates in cells – imaging, exon1htt(103Q)mCFP cells, high-content imaging, primary screen (AID 483).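 Also: compound exposure lasted 3 days before fixation.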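 As to nuclei count: percent of the per-plate median nuclei count of sample wells.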 Conditions: exon1htt(103Q)mCFP cell line, aggregate imaging, at 2 µM; inhibition of aggregation: stronger effect = higher value; nuclei count: measured here: cell count, toxicity.
Assay [3] in a line: endothelial E-selectin expression blockers – imaging, HUVEC, immunofluorescence, MLSMR starter and 10KST1 sets, primary screen (AID 487;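 active = visually confirmed hit in the image check and inhibition above 20%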;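 as to inhibition: signal is fraction of cell area covered by stained E-selectin grains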;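 as to nuclei count: 100% = median nuclei count of all wells on the same plate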). The note with it: HUVEC TNFalpha-induced E-selectin immunofluorescence imaging, at 2 µM; inhibition: stronger effect = higher value; nuclei count: measured here: cell number, toxicity.
Assay [4] in a line: Primary imaging screen for DUSP6 inhibitors that restore phospho-Erk in transfected HeLa cells, chemical complementation (AID 609;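 active = compounds giving at least 50% inhibition in the cell-based MKP-3 phosphatase rescue imaging test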;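 as to inhibition: phospho-Erk level distribution per well compared with pooled transfected vehicle control wells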). Conditions: HeLa MKP-3 transfected, phospho-Erk imaging KS statistic, at 10 µM, cells stimulated with TPA for 15 min.
Assay [5] has as its target Dual specificity protein phosphatase 6 (Homo sapiens) (UniProt Q16828). The description is as above. The note with it: HeLa MKP-3 transfected, phospho-Erk imaging KS statistic; at 10 µM; stronger effect = higher value; cells stimulated with TPA for 15 min.
Assay [6] has as its target Voltage-gated potassium channel subunit beta-2 (Rattus norvegicus) (UniProt P62483). The assay can be described thus: inhibitors of rat Kvbeta2 reductase activity – biochemical, NADPH fluorescence, primary screen (AID 622;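 active = fluorescence slope higher than the sample average by over 3 SD, cut at about -0.22 in these data, passing the limit was not always enough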;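 also: slope of raw intensity against log time taken from 70 to 1610 s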). Conditions: recombinant KvBeta, 4-cyanobenzaldehyde reduction, at 10 µM, stronger effect = higher value.
Assay [7] has the same target. The assay can be described thus: enhancers of rat Kvbeta2 NADPH turnover – biochemical, NADPH fluorescence, primary screen (AID 623;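 active = NADPH fluorescence slope more negative than the mean of all samples by about 3 SD, 99.7% confidence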;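 also: fluorescence intensity change per second fitted from 20 to 320 s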). Conditions: Recombinant KvBeta, NADPH fluorescence decrease slope, 10 min; at 10 µM; stronger effect = lower value.
The target in assay [8] is Alpha-2C adrenergic receptor (Homo sapiens) (UniProt P18825). The assay can be described thus: compounds altering alpha2C-coupled GIRK flux – cell-based, HEK293 alpha2C/GIRK1/2, thallium flux, primary screen (AID 624;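 active = fluorescence slope after compound addition differing from the mean of all screened samples at 99.7% confidence, in either direction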;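 also: slope of fluorescence ratio to pre-addition baseline per second over 15 to 24 s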). Conditions: thallium flux BTC fluorescence, at 10 µM, actives lie on both sides.
A short description of assay [9]: inhibitors of larval lipid processing in zebrafish, primary screen, whole organism, PED6 fluorescence, gall bladder and intestine (AID 686;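 active = a full or partial loss of lipid-probe fluorescence in the fish gall bladder, intestine or both, judged by eye; inactive = no fluorescence loss, or compound toxic to the fish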;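 also: larvae 5 to 7 days old with five fish per well; signal comes from phospholipase A2 cleavage of quenched PED6 carried via bile; overnight exposure to compound and PED6 before scoring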). Conditions: Zebrafish larvae PED6 lipid processing, fluorescence scoring; screened at 20 µM (by protocol).
Assay [10] is described as follows: loss of swimming-algae plug formation – whole organism, Chlamydomonas reinhardtii, WT vs cilia-less mutant, absorbance, 96-well, primary screen (AID 463189;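 active = inhibition at or above 50% relative to wild type and mutant plate controls; inactive = inhibition below 50%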;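 also: 0% = wild type cc124 cells in DMSO and 100% = ciliumless bld1 mutant cells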). The note with it: Chlamydomonas reinhardtii gravitaxis, OD600 absorbance, 2 days; at 10 µM; stronger effect = higher value.
Assay [11] in a line: blockers of RIG-like receptor reporter activation – cell-based, Sendai virus stimulus, luciferase, 10K MLSCN set, TLR/RLR signaling modifier project, primary screen (AID 602276;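 active = inhibition at or above 50% at 10 µM; inactive = inhibition below 50%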;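 also: firefly luciferase from ISG56 promoter only with Renilla not read in this screen; 0% = Sendai virus plus DMSO and 100% = medium plus DMSO without virus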). Conditions: HEK293 RL24 IRF3 luciferase reporter, at 10 µM, stronger effect = higher value.
The nature of assay [12]: TLR3 IRF3 reporter activation blockers – cell-based, poly I:C stimulus, luciferase, 10K MLSCN set, primary screen (AID 602277;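 active = inhibition of the reporter signal at or above 50%; inactive = inhibition below 50%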). Conditions: HEK293-TLR3 RL24 IRF3 luciferase reporter, at 10 µM, stronger effect = higher value.
The mark [13] stands for this setting: measured here: cell density z-score.
[14] abbreviates: measured here: nuclear c-Myc green intensity z-score.
Setting [15] is: measured here: nuclear pErk red intensity z-score, stronger effect = higher value.

Chain of Voltage-gated potassium channel subunit beta-2 (Rattus norvegicus) (P62483 whole entry, looked up): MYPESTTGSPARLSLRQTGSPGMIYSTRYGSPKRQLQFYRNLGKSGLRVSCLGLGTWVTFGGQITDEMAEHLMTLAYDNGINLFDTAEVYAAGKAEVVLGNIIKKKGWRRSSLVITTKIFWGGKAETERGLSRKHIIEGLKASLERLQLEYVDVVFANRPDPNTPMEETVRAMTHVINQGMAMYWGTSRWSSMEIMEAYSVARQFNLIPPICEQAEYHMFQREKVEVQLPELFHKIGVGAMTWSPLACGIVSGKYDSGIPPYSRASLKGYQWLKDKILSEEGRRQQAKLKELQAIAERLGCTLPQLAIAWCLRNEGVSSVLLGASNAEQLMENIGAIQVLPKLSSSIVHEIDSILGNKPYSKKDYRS
Chain of Alpha-2C adrenergic receptor (Homo sapiens) (P18825 whole entry, looked up): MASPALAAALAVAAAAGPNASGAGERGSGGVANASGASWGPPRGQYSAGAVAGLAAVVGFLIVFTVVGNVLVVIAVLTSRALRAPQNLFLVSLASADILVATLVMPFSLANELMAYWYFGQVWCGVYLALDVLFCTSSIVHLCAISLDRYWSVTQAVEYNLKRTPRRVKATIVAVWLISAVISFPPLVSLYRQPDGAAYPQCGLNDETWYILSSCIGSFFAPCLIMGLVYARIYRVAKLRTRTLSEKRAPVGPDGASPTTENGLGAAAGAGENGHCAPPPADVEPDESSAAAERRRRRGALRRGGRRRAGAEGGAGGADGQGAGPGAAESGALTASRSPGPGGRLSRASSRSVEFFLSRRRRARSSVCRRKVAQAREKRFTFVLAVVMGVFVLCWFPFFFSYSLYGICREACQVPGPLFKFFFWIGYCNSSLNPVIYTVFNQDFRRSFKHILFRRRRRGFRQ
Chain of Dual specificity protein phosphatase 6 (Homo sapiens) (Q16828 whole entry, looked up): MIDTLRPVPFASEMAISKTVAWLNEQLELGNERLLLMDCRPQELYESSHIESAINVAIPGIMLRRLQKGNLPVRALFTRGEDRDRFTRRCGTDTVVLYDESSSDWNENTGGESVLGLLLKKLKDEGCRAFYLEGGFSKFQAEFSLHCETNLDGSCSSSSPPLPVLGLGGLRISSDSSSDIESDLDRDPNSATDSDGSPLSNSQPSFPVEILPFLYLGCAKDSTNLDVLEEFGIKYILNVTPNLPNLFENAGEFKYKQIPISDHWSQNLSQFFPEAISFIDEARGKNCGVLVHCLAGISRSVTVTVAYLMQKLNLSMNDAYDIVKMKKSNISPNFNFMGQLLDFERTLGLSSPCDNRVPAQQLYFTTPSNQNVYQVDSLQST

On to `C[C@]12CC[C@@H]3c4ccc(O)cc4C(=O)C[C@H]3[C@@H]1CC[C@@H]2O`, for which the cell count in assay [1] was 575. The inhibition is -1.5% (inactive) in assay [1]; -48.8% (inactive) in assay [3]; 10.2% (inactive) in assay [5]; -6.24% (inactive) in assay [10]; -0.554% (inactive) in assay [11]; 18.4% (inactive) in assay [12]. In addition, in assay [2], the inhibition of aggregation is 12.4% (inactive). The nuclei count amounted to 79.9% in [2] and 123% in assay [3]. The z-score in [4] (setting [13]) was determined as 0.0524; in assay [4] (setting [14]) it was 0.457; in assay [4] (setting [15]), 1.93. In assay [6], the fluorescence slope was -0.47 (inactive). For the same molecule, the NADPH fluorescence slope in [7] is -7.3e-05 (inactive). In addition, in [8], the slope is 0.00515 (inactive). Moreover, the outcome in [9] was inactive.

With `COc1ccc(C(=O)Nc2cccnc2)cc1C(=O)Nc1cccnc1`, the cell count in [1] is 654. Also, the inhibition in assay [1] is 4.4% (inactive); in [3] it was -4.7% (inactive); in [5] it was 23.4% (inactive); in assay [10], -3.27% (inactive); in assay [11], 11.5% (inactive); in assay [12], 36% (inactive). The inhibition of aggregation in [2] was -4.7% (inactive). For the same molecule, the values for the nuclei count in [2] and in assay [3] were 101% and 72.8%, respectively. Moreover, the figures for the z-score in assay [4] (setting [13]), in [4] (setting [14]) and in [4] (setting [15]) were 0.737, -0.175 and -0.517, respectively. For the same molecule, the fluorescence slope in assay [6] was -0.448 (inactive). Further, the NADPH fluorescence slope in assay [7] is -4.6e-05 (inactive). In addition, the slope in assay [8] was 0.00454 (inactive). Further, the molecule was called inactive in assay [9].

Regarding `CC(=O)O[C@]1(C(C)=O)CC[C@H]2[C@@H]3C=C(C)C4=CC(=O)CC[C@]4(C)[C@H]3CC[C@@]21C`, in assay [1], the cell count was determined as 697. Also, the inhibition is -4.5% (inactive) in [1]; -91% (inactive) in [3]; 7.39% (inactive) in [5]; 1.32% (inactive) in assay [10]; 15.7% (inactive) in assay [11]; 41% (inactive) in assay [12]. Besides, the inhibition of aggregation in assay [2] was -13.2% (inactive). Further, the results for the nuclei count in [2] and in [3] were 103% and 125%, respectively. The results for the z-score in assay [4] (setting [13]), in assay [4] (setting [14]) and in assay [4] (setting [15]) were 0.989, -0.815 and -0.896, respectively. The fluorescence slope in assay [6] is -0.492 (inactive). For the same molecule, in assay [7], the NADPH fluorescence slope was -2e-05 (inactive). The slope in [8] was 0.00287 (inactive). For the same molecule, in assay [9], the molecule was classed as inactive.

With `COc1ccc2c(c1)c(CC(=O)OCC(=O)O)c(C)n2C(=O)c1ccc(Cl)cc1`, the cell count in assay [1] worked out at 609. Further, the inhibition in assay [1] was -4% (inactive); in [3], -34.9% (inactive); in assay [5], 17.3% (inactive); in assay [10], 14.4% (inactive); in assay [11] it was 11.9% (inactive); in [12] it was 36.9% (inactive). Further, in assay [2], the inhibition of aggregation was -25.2% (inactive). Besides, the values for the nuclei count in assay [2] and in assay [3] were 89.1% and 111%, respectively. For the same molecule, the results for the z-score in [4] (setting [13]), in assay [4] (setting [14]) and in assay [4] (setting [15]) were -0.113, 0.548 and -0.549, respectively. Besides, the fluorescence slope in [6] was -0.451 (inactive). The NADPH fluorescence slope in [7] is -3.8e-05 (inactive). In addition, the slope in [8] was 0.00555 (inactive). In addition, the call in assay [9] was inactive.

Turning to `Cc1nn(C)cc1C1C2=C(CC(C)(C)CC2=O)OC2=C1C(=O)CC(C)(C)C2`, the cell count in assay [1] turned out to be 616. Moreover, the inhibition is -2.2% (inactive) in assay [1]; -77.9% (inactive) in assay [3]; 2.46% (inactive) in assay [5]; 1.65% (inactive) in assay [10]; 10.6% (inactive) in [11]; 18% (inactive) in [12]. The inhibition of aggregation in [2] is 2.2% (inactive). In addition, the results for the nuclei count in assay [2] and in [3] were 108% and 140%, respectively. For the same molecule, the z-score in assay [4] (setting [13]) is 0.812; in assay [4] (setting [14]), 0.307; in assay [4] (setting [15]), -0.678. In addition, the fluorescence slope in [6] is -0.337 (inactive). Further, the NADPH fluorescence slope in assay [7] is -6.9e-06 (inactive). For the same molecule, in assay [8], the slope was 0.00477 (inactive). Moreover, in assay [9], the result was inactive.

Turning to `COCCCN1C(=O)C(O)=C(C(=O)c2ccco2)C1c1ccc(Br)cc1` (stereo not given), the cell count in assay [1] is 417. In addition, the inhibition in assay [1] is -4.6% (inactive); in [3], -25.5% (inactive); in assay [5], -4.7% (inactive); in [10], 6.25% (inactive); in assay [11] it was 23.9% (inactive); in [12], 22.2% (inactive). Further, the inhibition of aggregation in assay [2] is -13.4% (inactive). Further, the nuclei count in assay [2] was determined as 107%; in [3] it was 117%. Moreover, the z-score in assay [4] (setting [13]) was -1.16; in assay [4] (setting [14]) it was 0.864; in assay [4] (setting [15]), 0.315. Besides, in assay [6], the fluorescence slope was -0.457 (inactive). In addition, the NADPH fluorescence slope in [7] was 7.2e-06 (inactive). In addition, the slope in assay [8] is 0.00512 (inactive). Further, the outcome in assay [9] was inactive.

As for `CCC1=C(C(=O)OC)C(c2cc(OC)ccc2OC)C(C#N)=C(N)O1` (stereo not given), in assay [1], the cell count stood at 296. The inhibition in assay [1] is -8.8% (inactive); in assay [3] it was -58% (inactive); in [5], 5.65% (inactive); in assay [10], -0.583% (inactive); in assay [11] it was 17% (inactive); in [12], 24% (inactive). The inhibition of aggregation in assay [2] was 6.8% (inactive). Moreover, the nuclei count was 106% in assay [2] and 129% in [3]. Also, the results for the z-score in [4] (setting [13]), in assay [4] (setting [14]) and in assay [4] (setting [15]) were 1.11, 0.712 and -2.04, respectively. Further, the fluorescence slope in assay [6] was -0.478 (inactive). For the same molecule, the NADPH fluorescence slope in assay [7] is -0.000233 (inactive). Further, the slope in assay [8] is 0.00469 (inactive). In addition, the molecule was called inactive in assay [9].

Consider `CCCCCC(=O)O[C@]1(C(C)=O)CC[C@H]2[C@@H]3CCC4=CC(=O)CC[C@]4(C)[C@H]3CC[C@@]21C`, for which the cell count in assay [1] worked out at 601. The inhibition in assay [1] was -6.9% (inactive); in assay [3], -58.2% (inactive); in assay [5] it was 13.3% (inactive); in [10], 3.11% (inactive); in assay [11], 0.124% (inactive); in assay [12] it was 48% (inactive). Besides, the inhibition of aggregation in assay [2] was 2.3% (inactive). For the same molecule, the results for the nuclei count in [2] and in assay [3] were 104% and 122%, respectively. The z-score was -1.27 in assay [4] (setting [13]), -0.399 in assay [4] (setting [14]) and 1.24 in assay [4] (setting [15]). In addition, in assay [6], the fluorescence slope is -0.444 (inactive). Further, in assay [7], the NADPH fluorescence slope is -6.6e-05 (inactive). Moreover, in [8], the slope is 0.00545 (inactive). Besides, in assay [9], the call was inactive.

Regarding `O=C1CSC(=Nc2ccc(O)cc2)N1c1ccc(O)cc1`, in [1], the cell count worked out at 380. The inhibition in [1] is -9.5% (inactive); in assay [3], -49.6% (inactive); in [5] it was 9.82% (inactive); in assay [10], -9.81% (inactive); in assay [11], 17.9% (inactive); in [12] it was 25% (inactive). Moreover, the inhibition of aggregation in [2] is 3.6% (inactive). Further, the nuclei count in assay [2] came out at 95.8%; in assay [3], 92.5%. Further, the z-score was 1.48 in assay [4] (setting [13]), 1.47 in assay [4] (setting [14]) and -2.2 in [4] (setting [15]). In addition, the fluorescence slope in assay [6] is -0.463 (inactive). Further, the NADPH fluorescence slope in assay [7] is -0.000339 (inactive). The slope in assay [8] was 0.00571 (inactive). In addition, in assay [9], the call was inactive.

Consider `N#CC(C(=O)Nc1ccc(Cl)c(Cl)c1)=C1Nc2ccccc2N1`, for which, in [1], the cell count was determined as 445. Further, the inhibition in [1] is -0.2% (inactive); in assay [3], -124% (inactive); in assay [5], -1.75% (inactive); in assay [10], -6.51% (inactive); in assay [11], 12.6% (inactive); in [12], 15.9% (inactive). Also, the inhibition of aggregation in assay [2] is 13.2% (inactive). Besides, the nuclei count in [2] worked out at 98.9%; in assay [3], 136%. For the same molecule, the z-score was 0.726 in [4] (setting [13]), 1.14 in [4] (setting [14]) and 0.693 in assay [4] (setting [15]). Further, the fluorescence slope in assay [6] is -0.351 (inactive). Moreover, in [7], the NADPH fluorescence slope was -8.3e-07 (inactive). Further, in assay [8], the slope is 0.00591 (inactive). For the same molecule, in assay [9], the molecule was called inactive.
